Test results published in PubChem BioAssay (NCATS).
Records with an inconclusive call do not appear. Activity calls are given as the source filed them. The call rests on the fitted dose curve; in most records, active means well fitted inhibition curve with a large enough effect; inconclusive means small, poorly fitted or top-dose-only effect; inactive means flat fitted curve, though single readings scatter.

How the values were obtained:
SC27B = assay: qHTS profiling for inhibitors of Plasmodium falciparum proliferation (AID 504749);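 further: 0% = DMSO vehicle and full inhibition = artemisinin control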; settings: P. falciparum in erythrocytes, SYBR Green DNA, 72 h; series mostly up to 28.7 µM
Summary of the method: (§1)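 P. falciparum-infected erythrocytes (0.3% parasitemia, 2.5% hematocrit final) were exposed to compounds for 72 h at 37 C in 5% CO2, then lysed with SYBR Green buffer overnight at room temperature; parasite DNA fluorescence was normalized to artemisinin and DMSO controls.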

TAB109 = assay: as above; settings: P. falciparum in erythrocytes, SYBR Green DNA, 72 h; series mostly up to 28.7 µM
Summary of the method: as §1

TAB113 = assay: as above; settings: P. falciparum in erythrocytes, SYBR Green DNA, 72 h; series mostly up to 28.7 µM
Summary of the method: as §1

TAB165 = assay: as above; settings: P. falciparum in erythrocytes, SYBR Green DNA, 72 h; series mostly up to 28.7 µM
Summary of the method: as §1

W2 = assay: as above; settings: P. falciparum in erythrocytes, SYBR Green DNA, 72 h; series mostly up to 28.7 µM
Summary of the method: as §1

CRL-7250 [1] = assay: Cytotoxic Profiling of Annotated Libraries Using Quantitative High-Throughput Screening (AID 1296008); settings: Five cell lines viability, CellTiter-Glo ATP luminescence, 48-72 h; max response: stronger effect = lower value; on max response: on the % scale 0 is the no-effect control and ±100 the full control effect
Summary of the method: (§2)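 Compounds were pin-transferred onto cells and incubated 48 or 72 hr at 37 degree Celsius, 95% humidity. CellTiter-Glo was added, plates sat 10 min at room temperature, then ATP-coupled luminescence was imaged as the viability read-out.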

HaCat [2] = assay: as above; settings: Five cell lines viability, CellTiter-Glo ATP luminescence, 48-72 h; max response: stronger effect = lower value
Summary of the method: as §2

KB-3-1 = assay: as above; settings: Five cell lines viability, CellTiter-Glo ATP luminescence, 48-72 h; max response: stronger effect = lower value
Summary of the method: as §2

NIH3T3 [3] = assay: as above; settings: Five cell lines viability, CellTiter-Glo ATP luminescence, 48-72 h; max response: stronger effect = lower value
Summary of the method: as §2

CRL-7250 [4] = assay: qHTS assay to identify novel small-molecules to repurpose for Merkel cell carcinoma treatment (AID 1296009); settings: MCC and control cell lines, CellTiter-Glo viability, 72 h; at 44.8 µM (top of the series) unless noted
Summary of the method: (§3)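 Cells exposed to NPC (8-point) and MIPE (11-point) compound dilutions for 72 hr at 37 degree celsius; viability read by CellTiter-Glo luminescence, normalized to no-cell and DMSO in-plate controls.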

HACAT [5] = assay: as above; settings: MCC and control cell lines, CellTiter-Glo viability, 72 h; at 44.8 µM (top of the series) unless noted
Summary of the method: as §3

MCC-13 = assay: as above; settings: MCC and control cell lines, CellTiter-Glo viability, 72 h; series mostly up to 46 µM
Summary of the method: as §3

MCC-26 = assay: as above; settings: MCC and control cell lines, CellTiter-Glo viability, 72 h; series mostly up to 46 µM
Summary of the method: as §3

MKL-1 = assay: as above; settings: MCC and control cell lines, CellTiter-Glo viability, 72 h; series mostly up to 46 µM
Summary of the method: as §3

MKL-2 = assay: as above; settings: MCC and control cell lines, CellTiter-Glo viability, 72 h; series mostly up to 46 µM
Summary of the method: as §3

NIH3T3 [6] = assay: as above; settings: MCC and control cell lines, CellTiter-Glo viability, 72 h; at 44.8 µM (top of the series) unless noted
Summary of the method: as §3

UISO = assay: as above; settings: MCC and control cell lines, CellTiter-Glo viability, 72 h; series mostly up to 46 µM
Summary of the method: as §3

WaGa = assay: as above; settings: MCC and control cell lines, CellTiter-Glo viability, 72 h; series mostly up to 46 µM
Summary of the method: as §3

HEK293 = assay: Cytotoxic Profiling of Annotated Libraries Using Quantitative High-Throughput Screening (AID 1296008); settings: Five cell lines viability, CellTiter-Glo ATP luminescence, 48-72 h; max response: stronger effect = lower value; on max response: on the % scale 0 is the no-effect control and ±100 the full control effect
Summary of the method: as §2
Further: nearly all actives have a fitted effect of over 60% in size.

CN1C(=O)CN=C(c2ccccc2)c2cc([N+](=O)[O-])ccc21
inactive: Potency (SC27B) | Potency (TAB109) | Potency (TAB113) | Potency (TAB165) | Potency (W2) | outcome (CRL-7250 [1]) | outcome (HaCat [2]) | max response (KB-3-1) 9.64% | outcome (NIH3T3 [3]) | outcome (CRL-7250 [4]) | outcome (HACAT [5]) | Potency (MCC-13) | Potency (MCC-26) | Potency (MKL-1) | Potency (MKL-2) | outcome (NIH3T3 [6]) | Potency (UISO) | Potency (WaGa)

CCc1ccc(C2CCNCC2)cc1
inactive: outcome (CRL-7250 [1]) | max response (HEK293) -21.3% | outcome (HaCat [2]) | max response (NIH3T3 [3]) 1.66% | outcome (CRL-7250 [4]) | outcome (HACAT [5]) | Potency (MCC-13) | Potency (MCC-26) | Potency (MKL-1) | Potency (MKL-2) | Potency (UISO) | Potency (WaGa)

CC(C)(C)OC(=O)c1ncn2c1[C@@H]1CCCN1C(=O)c1c(Br)cccc1-2
inactive: Potency (SC27B) | Potency (TAB109) | Potency (TAB113) | Potency (TAB165) | outcome (CRL-7250 [1]) | max response (HaCat [2]) 3.04% | max response (KB-3-1) -1.12% | outcome (NIH3T3 [3]) | outcome (CRL-7250 [4]) | Potency (MCC-13) | Potency (MCC-26) | Potency (MKL-1) | Potency (MKL-2) | outcome (NIH3T3 [6]) | Potency (UISO) | Potency (WaGa)

Nc1ccc(Cl)cc1C(=O)c1ccccc1F
inactive: max response (CRL-7250 [1]) -4.36% | max response (HEK293) -6.5% | max response (HaCat [2]) 0.566% | max response (NIH3T3 [3]) 0.255% | Potency (MCC-13) | Potency (MCC-26) | Potency (MKL-1) | Potency (MKL-2) | Potency (WaGa)

COc1cc(CC#N)cc(OC)c1OC
inactive: max response (CRL-7250 [1]) -2.26% | max response (HEK293) -3.74% | outcome (HaCat [2]) | max response (NIH3T3 [3]) -3.69% | outcome (HACAT [5]) | Potency (MCC-13) | Potency (MCC-26) | Potency (MKL-1) | Potency (MKL-2) | Potency (UISO) | Potency (WaGa)

CC1Sc2c(C(=O)O)c(=O)c3cc(F)c(N4CCNCC4)cc3n21 (stereo unspecified)
inactive: max response (CRL-7250 [1]) -1.22% | max response (HEK293) 4.19% | max response (HaCat [2]) 0.258% | outcome (NIH3T3 [3]) | Potency (MCC-13) | Potency (MCC-26) | Potency (MKL-1) | Potency (MKL-2) | outcome (NIH3T3 [6]) | Potency (UISO)

CCC(=O)C(CCN(C)C)(c1ccccc1)c1ccccc1
inactive: max response (CRL-7250 [1]) -11.9% | max response (HEK293) -18.5% | max response (HaCat [2]) -17.8% | max response (NIH3T3 [3]) 2.72% | Potency (MCC-13) | Potency (MCC-26) | Potency (MKL-1) | Potency (UISO)

O=C(CBr)Nc1ccc(Cl)cc1C(=O)c1ccccc1F
inactive: outcome (CRL-7250 [1]) | max response (HEK293) -0.335% | max response (HaCat [2]) 3.69% | outcome (NIH3T3 [3]) | outcome (CRL-7250 [4]) | Potency (MCC-13) | Potency (MCC-26) | Potency (MKL-1) | Potency (MKL-2) | outcome (NIH3T3 [6]) | Potency (UISO) | Potency (WaGa)
